The list is not random: actives were taken first. Their share in the collection is about 17%.
ClpP mod: qHTS Assay for Activators of ClpP. ATP-dependent Clp protease proteolytic subunit (Bacillus subtilis (strain 168)), P80244. purified B. subtilis ClpP, FRET peptide cleavage, 20 min. Potency, µM (highest dose often 57.5 µM), inactives show top-dose activity change, negative = active. 340,000 compounds, 1.9% hits. AID 651965, 2013; active means well fitted falling curve with a large enough effect; inconclusive means small, poorly fitted or top-dose-only effect; inactive means no such curve, though single readings can be large or run the other way; further: the source files actives as falling curves though it sought activators and does not explain the sign; nearly all actives have a fitted effect of over 65% in size
Target sequence (P80244 whole entry, looked up): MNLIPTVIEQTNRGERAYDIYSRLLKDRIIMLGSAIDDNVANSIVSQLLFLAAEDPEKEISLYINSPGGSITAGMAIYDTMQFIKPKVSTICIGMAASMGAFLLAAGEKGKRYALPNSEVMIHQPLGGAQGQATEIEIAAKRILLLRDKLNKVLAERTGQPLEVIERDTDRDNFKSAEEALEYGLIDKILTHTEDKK
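Buffer: 100 mM Tris/HCl pH8, 100 mM KCl, 0.05% low protease BSA, 2.5% glycerol, 0.01% Tween-20. ClpP 10 microg/mL final; 20 min RT; delta FRET normalized to ADEP and DMSO controls.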
TDP1 block: blocks human tyrosyl-DNA phosphodiesterase 1; 350,000 compounds, 0.28% hits; Potency, µM (top dose mostly 130 µM), for inactives: at the top dose activity change, negative = inhibition, usual class: inhibitors; Q9NUW8; recombinant TDP1, AlphaScreen DNA substrate cleavage; further: on the % scale 0 is the no-effect control and ±100 the full control effect; nearly all actives have a fitted effect of over 40% in size
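Recombinant human Tdp1 (E. coli-expressed, 1 nM final) preincubated with compounds 15 min at room temperature, then 5'-biotin/3'-phosphotyrosine-FITC DNA substrate (15 nM final) added for 5 min. AlphaScreen beads (10 ug/ml final) added 10 min; cleavage lowers signal.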
DT40 TDP1 CPT: DT40-hTDP1 cell growth loss with CPT | chicken DT40 Tdp1-/-;hTDP1 cells + 20 nM CPT, ATP luminescence, 48 h | Potency, µM (highest dose often 46.2 µM), for inactives: at the highest dose activity change, negative = growth inhibition, actives largely listed as inhibitors | 420,000 compounds, 12% hits; further: on the % scale 0 is the no-effect control and ±100 the full control effect; nearly all actives have a fitted effect of over 55% in size
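Chicken DT40 Tdp1-/- cells stably complemented with human TDP1 were seeded at 400 cells/well in medium containing 20 nM camptothecin, exposed to pin-transferred compounds, and grown at 37 °C for at least 48 hr. Viability was read as ATP luminescence.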
DT40 TDP1 no CPT: qHTS for Inhibitors of human tyrosyl-DNA phosphodiesterase 1 (TDP1): qHTS in cells in absence of CPT. DT40 Tdp1-/- hTDP1 cells, no CPT, ATP luminescence, 48 h. Potency, µM (series often up to 46.2 µM), without a hit: top-dose activity change, negative = growth inhibition, hits mostly inhibitors. 420,000 compounds, 15% hits; further: on the % scale 0 is the no-effect control and ±100 the full control effect; nearly all actives have a fitted effect of over 55% in size
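Growth of hTDP1-complemented DT40 Tdp1-knockout cells is measured by ATP luminescence after at least 48 hr compound exposure at 37 °C, with DMSO substituting for the 20 nM CPT used in the parallel screen.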
Starred values were filed as active, the others as inactive; u = inconclusive; x = no result shown; [ ] = another dose, or the depositor's remark. Unless noted, the call rests on the fitted dose curve; in most records, active means well fitted curve in the direction sought with a large enough effect; inconclusive means small, poorly fitted or top-dose-only effect, or another doubt; inactive means no such curve, though single readings can be large; an effect the other way counts as inactive or inconclusive. Potency means the concentration at half of the fitted maximal effect.

SMILES	ClpP mod	TDP1 block	DT40 TDP1 CPT	DT40 TDP1 no CPT
COc1cc2oc(=O)cc(-c3ccc(-c4ccc(C)cc4)cc3)c2c(OC)c1OC	3%	-1%[56.1 µM]	u	u
CCn1c(SCC(=O)N/N=C/c2c[nH]c3ccccc23)nnc1-c1ccc(C(C)(C)C)cc1	-3%	8%	u	u
CN1CCN(c2ccccc2NC(=O)c2ccc(N3CCCC3)c([N+](=O)[O-])c2)CC1	0%	5%	u	u
Cc1c(C=O)c2ccccn2c1C(=O)c1ccccc1	u	-4%	-25%	u
COc1ccc(N2CCN(C(=O)CSc3n[nH]c(-c4ccccc4Cl)n3)CC2)cc1	-2%	3%	u	u
FC(F)(F)c1ccc(Sc2n[nH]c(C(F)(F)F)n2)nc1	x	0%	u	29µM*
COc1cc(C(c2sc3nc(C)nn3c2O)N2CCc3ccccc3C2)cc(OC)c1OC (stereo not drawn)	-5%	1%	23µM*	10µM*
CCC(C)NC(=O)c1ccc(CSCc2ccc(Cl)cc2)o1 (stereo not drawn)	x	x	-25%	26µM*
O=C(Nc1ccccc1)N1CCN(c2ccc(C(F)(F)F)cn2)CC1	u	1%	7.3µM*	23µM*
Cn1c(CCNC(=O)c2ccco2)nc2cc(NS(=O)(=O)c3ccccc3)ccc21	0%	7%	21µM*	u
CCCCCCc1ccc(OC(=O)c2ccncc2)cc1	1%	x	-19%	-23%
COc1ccc(OC)c(NC(=O)CCc2c[nH]c3ccccc23)c1	x	4%	11%	-12%
COc1ccccc1N(C)S(=O)(=O)c1ccc(Cl)c(C(=O)NCCCN2CCOCC2)c1	1%	0%	-24%	-5%
N/C(=N\OCC(=O)Nc1ccc(F)c(Cl)c1)c1ccccc1	-16%	1%	23µM*	u
CCCCn1c(=N)n(CC(=O)C(C)(C)C)c2ccccc21	-8%	5%	23µM*	u
O=C(c1cc(F)c(F)c(F)c1F)N1CCN(C(=O)C2CCCO2)CC1 (stereo not drawn)	1%	1%	2%	-7%
Cc1coc2c(C)c3oc(=O)c(CCC(=O)NCCCn4ccnc4)c(C)c3cc12	4%	x	u	u
O=C(CC1C(=O)NCCN1CC1CCCCC1)NCc1cc(F)ccc1F (stereo not drawn)	x	3%	23µM*	u
Cn1c(=O)c2c(nc(NCCCO)n2C/C=C/c2ccccc2)n(C)c1=O	-1%	9%	18µM*	18µM*
COc1ccc2cc([C@H](C)CO)ccc2c1	x	x	13%	-13%
COc1cc(-c2noc(C)c2C#Cc2ccc(N)cc2)cc(OC)c1OC	-2%	x	0.82µM*	0.52µM*
Cc1ccc(CNC(=O)c2ccc(CSCc3ccc(Cl)cc3)o2)cc1	0%	3%	u	16µM*
CCCCN(CCO)c1ncnc2sc(-c3ccccc3)cc12	4%	x	u	16µM*
COc1ccc(/C=C2\C=Cc3ccccc32)cc1OC	1%	x	u	u
COc1ccc(NC(=O)c2c(NCc3sccc3C)sc3c2CCCC3)c(OC)c1	-1%	9%	21µM*	13µM*
SMILES	ClpP mod	TDP1 block	DT40 TDP1 CPT	DT40 TDP1 no CPT
Cc1ccc(Nc2c3c(nc4nncn24)CCC3)cc1	1%	7%	-8%	-27%
CCCC(=O)N1CCCC(c2cc(C(=O)Nc3ccc4c(c3)OCO4)no2)C1 (stereo not drawn)	1%	x	-29%	5%
N#C/C(=C\c1cccnc1)c1nc2ccccc2[nH]1	0%	7%	u	5.8µM*
CC(C)Oc1ccccc1NC(=O)CSc1nc2ccccc2c(=O)n1C	2%	x	21µM*	u
O=C(CN1CCN(c2ccc(O)cc2)CC1)Nc1cc(S(=O)(=O)N2CCCCC2)ccc1Cl	x	5%	10µM*	10µM*
CC1=CC(=C2C(=O)c3ccccc3C2=O)C=C(C)N1Cc1ccco1	-1%	0%	-22%	21µM*
CC(C)(C)OC(=O)NCCCCCNC(=O)c1ncn2c1c(=O)[nH]c1ccccc12	4%	x	u	21µM*
CC1=NN(c2nc(-c3ccc(C)cc3)cs2)C(=O)C1N=Nc1ccccc1O (stereo not drawn)	x	10%	4.1µM*	4.6µM*
Cc1ccc2oc(C(=O)N(Cc3ccc(N(C)C)cc3)CC3CCCO3)c(C)c2c1 (stereo not drawn)	-1%	14%	u	18µM*
NC(Cc1ccc(Cl)cc1)c1csc(Nc2ccc(C(=O)c3ccccc3)cc2)n1 (stereo not drawn)	-8%	x	21µM*	21µM*
Cc1c(Cl)cccc1NS(=O)(=O)c1c(C(=O)N2CCOCC2)c(C)n(C)c1C	0%	2%	-7%	-1%
CCc1ccc(NC(=O)Cn2c(=O)oc3cc(S(=O)(=O)N4CCCCCC4)ccc32)cc1	-11%	3%	12µM*	9.2µM*
Cc1nnc(NC(=O)Nc2cccc(Cl)c2)s1	-1%	5%	u	13µM*
CCCCn1c(-c2ccc(OC)cc2)nc2c(=O)n(C)c(=O)[nH]c21	4%	x	u	u
CCS(=O)(=O)N1CCc2cc(C(=O)NCCc3ccc(OC)c(OC)c3)ccc21	-6%	3%	-6%	-13%
COCc1cc(C)nc(N/N=C/c2ccc(Cl)c(Cl)c2)c1C#N	0%	-5%	2%	13%
CCOC(=O)C1=C(C)NC(C)=C(C(=O)OCC)C1c1ccc(Br)o1	3.5µM*	4%	9.2µM*	23µM*
COc1ccc(S(=O)(=O)N2CCN(CCCOc3ccc(F)cc3)CC2)cc1OC	x	0%	u	21µM*
O=C(Nc1ccc(-c2cn3ccsc3n2)cc1)c1ccc(F)c(S(=O)(=O)N2CCOCC2)c1	-3%	3%	u	23µM*
COc1ccc(CCNC(=O)CSCc2ccc([N+](=O)[O-])cc2)cc1OC	0%	5%	26µM*	26µM*
Cc1cc(-c2nnc(CCC(=O)NCc3ccc(OC(F)(F)F)cc3)o2)no1	1%	5%	0%	29%
CCc1ccc2[nH]c(=O)c(CN(Cc3nnnn3C3CCCC3)C3CCCCC3)cc2c1	-16%	2%	u	u
Cc1ccc(C)c(Cn2cnc3ccccc3c2=O)c1	1%	5%	-2%	u
CCC(=O)NC(c1ccc(OC)c(OC)c1)c1cc(Cl)c2cccnc2c1O (stereo not drawn)	4%	7%	4.1µM*	4.6µM*
CC(C)Oc1ccc(C(CCNCc2ccc(O)cc2)c2ccccc2)cc1 (stereo not drawn)	2%	x	5.8µM*	4.1µM*
COc1ccc(C[C@H]2CN3C(=NC[C@H]3Cc3ccccc3)N2CCNC(=O)c2ccc(C)c(Br)c2)cc1	-1%	2%	21µM*	15µM*

Assay outcomes deposited in PubChem by National Center for Advancing Translational Sciences (NCATS).
